Our source for the binding signal values is article PMC5700166.

Residue numbers refer to the chain shown, from its start.

What all share (assay): protein-binding microarray (PBM); PBM: ~300 nM protein, 6 mM HEPES pH 7.8, 80 mM KCl, 0.5 mM EDTA, 0.5 mM EGTA, 6% glycerol, 35 ng/ul poly-dIdC, 1% milk, 1 h, room temperature; Ap Aiptasia and Nv Nematostella (sea anemones) / Co Capsaspora / Aq Amphimedon (sponge) / Dm Drosophila / Hu human; RHD is the Rel homology domain; high values mean tight binding
Common to all, as to conditions: dsDNA, one strand shown

The target in one assay is T1, GST-Ap-NF-kB RHD (Exaiptasia pallida (Aiptasia), UniProt A0A913YAJ5 2-422).
T1 sequence: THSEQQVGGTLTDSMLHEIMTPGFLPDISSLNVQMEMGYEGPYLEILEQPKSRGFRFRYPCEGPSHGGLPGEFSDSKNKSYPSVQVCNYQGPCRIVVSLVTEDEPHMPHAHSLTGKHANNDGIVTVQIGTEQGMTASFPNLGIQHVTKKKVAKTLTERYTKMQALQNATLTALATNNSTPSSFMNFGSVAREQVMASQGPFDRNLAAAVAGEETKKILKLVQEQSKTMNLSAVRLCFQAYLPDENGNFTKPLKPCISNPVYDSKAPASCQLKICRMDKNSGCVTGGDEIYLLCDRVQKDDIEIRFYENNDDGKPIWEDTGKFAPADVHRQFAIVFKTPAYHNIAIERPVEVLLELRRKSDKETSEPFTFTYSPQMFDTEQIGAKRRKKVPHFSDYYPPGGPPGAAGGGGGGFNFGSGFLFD

Assay [1] has as its target T2, GST-Nv-NF-kB (Cys allele) (Nematostella vectensis, UniProt E5G601 2-411).
T2 sequence: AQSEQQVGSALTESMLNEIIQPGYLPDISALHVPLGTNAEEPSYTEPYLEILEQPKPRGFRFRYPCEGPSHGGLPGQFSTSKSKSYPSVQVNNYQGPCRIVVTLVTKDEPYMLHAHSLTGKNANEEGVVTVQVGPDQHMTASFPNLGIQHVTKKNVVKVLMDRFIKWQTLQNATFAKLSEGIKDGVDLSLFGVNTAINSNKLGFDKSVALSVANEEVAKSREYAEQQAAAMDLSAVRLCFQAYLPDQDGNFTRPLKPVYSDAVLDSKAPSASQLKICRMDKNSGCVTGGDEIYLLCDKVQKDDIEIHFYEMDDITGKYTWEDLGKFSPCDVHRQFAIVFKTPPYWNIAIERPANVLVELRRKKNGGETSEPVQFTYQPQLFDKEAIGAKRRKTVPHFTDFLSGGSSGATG

The target in assay [2] is T3, GST-Nv-NF-kB (Ser allele) (Nematostella vectensis, UniProt A7UNT2 2-411).
T3 sequence: T2 sequence with Q21R, C66S, S207N, E215Q, V217A, E225K, A268E, D399E

A further assay concerns the target T4, GST-Co-NF-kB (Capsaspora owczarzaki, UniProt F1ARL5 200-546).
T4 sequence: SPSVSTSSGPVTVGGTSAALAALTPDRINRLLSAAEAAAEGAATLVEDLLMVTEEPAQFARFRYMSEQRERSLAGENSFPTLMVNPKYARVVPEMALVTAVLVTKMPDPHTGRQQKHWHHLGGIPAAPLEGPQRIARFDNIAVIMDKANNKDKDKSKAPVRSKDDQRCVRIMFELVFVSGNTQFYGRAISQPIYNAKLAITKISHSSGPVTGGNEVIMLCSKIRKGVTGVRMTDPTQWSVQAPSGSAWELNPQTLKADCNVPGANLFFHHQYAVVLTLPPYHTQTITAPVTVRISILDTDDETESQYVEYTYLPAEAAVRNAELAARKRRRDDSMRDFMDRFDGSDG

The target of a further assay is T5, GST-Dm-Relish (Drosophila melanogaster, UniProt Q94527 99-473).
T5 sequence: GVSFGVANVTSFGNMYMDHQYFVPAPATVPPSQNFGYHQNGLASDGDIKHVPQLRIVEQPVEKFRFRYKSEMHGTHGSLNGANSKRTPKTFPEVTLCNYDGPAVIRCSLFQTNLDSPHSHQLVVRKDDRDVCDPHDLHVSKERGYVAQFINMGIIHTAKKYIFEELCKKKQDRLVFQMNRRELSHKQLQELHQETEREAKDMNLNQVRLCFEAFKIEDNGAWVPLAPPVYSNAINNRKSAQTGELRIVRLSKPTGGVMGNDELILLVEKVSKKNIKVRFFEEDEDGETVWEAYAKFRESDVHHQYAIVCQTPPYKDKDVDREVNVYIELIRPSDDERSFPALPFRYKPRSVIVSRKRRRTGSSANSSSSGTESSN

The target of a further assay is T6, GST-Aq-NF-kB (Amphimedon queenslandica, UniProt A9Y5G7 2-389).
T6 sequence: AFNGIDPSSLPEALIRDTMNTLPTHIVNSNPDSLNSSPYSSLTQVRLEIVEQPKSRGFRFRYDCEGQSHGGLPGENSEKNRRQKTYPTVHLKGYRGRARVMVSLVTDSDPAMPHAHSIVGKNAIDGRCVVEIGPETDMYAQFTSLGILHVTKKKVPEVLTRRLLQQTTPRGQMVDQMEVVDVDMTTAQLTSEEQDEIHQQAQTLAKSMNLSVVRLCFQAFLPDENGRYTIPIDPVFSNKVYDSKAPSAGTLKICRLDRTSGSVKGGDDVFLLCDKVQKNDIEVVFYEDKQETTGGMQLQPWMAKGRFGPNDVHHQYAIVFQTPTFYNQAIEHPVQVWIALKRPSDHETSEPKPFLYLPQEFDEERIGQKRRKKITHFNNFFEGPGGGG

Another assay has as its target GST-Hu-p50 (Homo sapiens, UniProt P19838 7-356).

GST-Hu-p50, sequence (P19838 7-356): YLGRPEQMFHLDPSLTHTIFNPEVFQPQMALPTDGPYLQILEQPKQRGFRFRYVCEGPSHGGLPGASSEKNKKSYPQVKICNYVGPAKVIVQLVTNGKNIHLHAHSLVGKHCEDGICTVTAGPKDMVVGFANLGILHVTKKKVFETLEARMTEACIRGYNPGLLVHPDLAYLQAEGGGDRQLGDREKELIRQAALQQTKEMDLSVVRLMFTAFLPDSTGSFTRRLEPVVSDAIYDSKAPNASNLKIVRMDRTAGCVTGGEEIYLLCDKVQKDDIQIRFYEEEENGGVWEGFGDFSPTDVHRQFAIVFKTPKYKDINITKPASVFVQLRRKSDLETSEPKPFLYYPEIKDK

Take “CCGATTAACATCAGGGAACTCCCTGATGTTAATCGGGTCTTGATTCGCTTGACGCTGCTG”: the binding signal in the assay with GST-Ap-NF-kB RHD is 8.33 z-score; in assay [1] it was 10.6 z-score; in assay [2], 6.92 z-score; with GST-Co-NF-kB it was 3.39 z-score; with GST-Dm-Relish, 9 z-score; with GST-Aq-NF-kB, 9.76 z-score. Further, the binding signal with GST-Hu-p50 amounted to 6.16 z-score.
On to “CCGATTAACATCAGGGGGTTCTATGATGTTAATCGGGTCTTGATTCGCTTGACGCTGCTG”, for which the binding signal stood at 7.12 z-score in the assay with GST-Ap-NF-kB RHD; 5.57 z-score in assay [1]; 6.75 z-score in assay [2]; 2.36 z-score with GST-Co-NF-kB; 6.97 z-score with GST-Dm-Relish; 5.33 z-score with GST-Aq-NF-kB. The same sequence yielded a binding signal with GST-Hu-p50 of 5.89 z-score.
In the case of “CCGATTAACATCACTACCCCCCCTGATGTTAATCGGGTCTTGATTCGCTTGACGCTGCTG”, the binding signal with GST-Ap-NF-kB RHD was determined as 3.87 z-score; in assay [1], 3.41 z-score; in assay [2], 2.74 z-score; with GST-Co-NF-kB, 5.59 z-score; with GST-Dm-Relish, 3.94 z-score; in the assay with GST-Aq-NF-kB it was 3.4 z-score. The binding signal in the assay with GST-Hu-p50 was 3.52 z-score.
Turning to “CCGATTAACATCAGGGGGAAGACTGATGTTAATCGGGTCTTGATTCGCTTGACGCTGCTG”, the binding signal in the assay with GST-Ap-NF-kB RHD stood at 5.87 z-score; in assay [1], 6.01 z-score; in assay [2], 6.96 z-score; with GST-Co-NF-kB, 8.23 z-score; with GST-Dm-Relish, 4.92 z-score; with GST-Aq-NF-kB it was 5.25 z-score. In the assay with GST-Hu-p50, this sequence registered a binding signal of 6.29 z-score.
Consider “CCGATTAACATCAGGCAATCCCCTGATGTTAATCGGGTCTTGATTCGCTTGACGCTGCTG”, for which the binding signal in the assay with GST-Ap-NF-kB RHD worked out at 7.27 z-score; in assay [1] it was 7.19 z-score; in assay [2] it was 6.86 z-score; with GST-Co-NF-kB it was 1.6 z-score; with GST-Dm-Relish it was 6.78 z-score; in the assay with GST-Aq-NF-kB it was 7.01 z-score. Moreover, in the assay with GST-Hu-p50, the binding signal is 5.39 z-score.
“CCGATTAACATCATAAATTCCCATGATGTTAATCGGGTCTTGATTCGCTTGACGCTGCTG”: the binding signal with GST-Ap-NF-kB RHD was 2.62 z-score; in assay [1], 5.12 z-score; in assay [2] it was 5.22 z-score; with GST-Co-NF-kB, 3.32 z-score; with GST-Dm-Relish, 5.06 z-score; in the assay with GST-Aq-NF-kB it was 3.71 z-score. This sequence displayed a binding signal with GST-Hu-p50 of 4.37 z-score.
Regarding “CCGATTAACATCAAAACACTCCCTGATGTTAATCGGGTCTTGATTCGCTTGACGCTGCTG”, the binding signal with GST-Ap-NF-kB RHD was determined as 2.25 z-score; in assay [1] it was 3.3 z-score; in assay [2], 2.69 z-score; with GST-Co-NF-kB, 2.06 z-score; with GST-Dm-Relish, 1.28 z-score; in the assay with GST-Aq-NF-kB, 4.45 z-score. Also, the binding signal with GST-Hu-p50 is 2.59 z-score.
In the case of “CCGATTAACATCAGGGGGAATACTGATGTTAATCGGGTCTTGATTCGCTTGACGCTGCTG”, the binding signal came to 8.15 z-score with GST-Ap-NF-kB RHD; 8.32 z-score in assay [1]; 8.65 z-score in assay [2]; 9.18 z-score with GST-Co-NF-kB; 7.69 z-score with GST-Dm-Relish; 6.87 z-score with GST-Aq-NF-kB. In the assay with GST-Hu-p50, this sequence gave a binding signal of 6.83 z-score.
In the case of “CCGATTAACATCAAAAAAGCCCCTGATGTTAATCGGGTCTTGATTCGCTTGACGCTGCTG”, the binding signal with GST-Ap-NF-kB RHD came to 7.94 z-score; in assay [1], 11.4 z-score; in assay [2], 9.29 z-score; with GST-Co-NF-kB, 1.83 z-score; with GST-Dm-Relish, 9.41 z-score; in the assay with GST-Aq-NF-kB, 8.77 z-score. The binding signal with GST-Hu-p50 came out at 7.54 z-score.
Turning to “CCGATTAACATCAATTATTCCCCTGATGTTAATCGGGTCTTGATTCGCTTGACGCTGCTG”, the binding signal with GST-Ap-NF-kB RHD turned out to be 6.67 z-score; in assay [1], 9.08 z-score; in assay [2] it was 9.75 z-score; with GST-Co-NF-kB, 9.22 z-score; with GST-Dm-Relish it was 5.24 z-score; with GST-Aq-NF-kB it was 5.63 z-score. The binding signal with GST-Hu-p50 stood at 6.11 z-score.
Consider “CCGATTAACATCACCGTCCCCCCTGATGTTAATCGGGTCTTGATTCGCTTGACGCTGCTG”, for which the binding signal in the assay with GST-Ap-NF-kB RHD turned out to be 4.94 z-score; in assay [1], 4.43 z-score; in assay [2], 4.21 z-score; in the assay with GST-Co-NF-kB it was 5.1 z-score; in the assay with GST-Dm-Relish, 4.4 z-score; with GST-Aq-NF-kB it was 4.34 z-score. This sequence also gave a binding signal in the assay with GST-Hu-p50 of 4.08 z-score.
Consider “CCGATTAACATCACCCTTCCCCCTGATGTTAATCGGGTCTTGATTCGCTTGACGCTGCTG”, for which the binding signal with GST-Ap-NF-kB RHD was 4.54 z-score; in assay [1], 4.49 z-score; in assay [2], 5.26 z-score; with GST-Co-NF-kB it was 5.61 z-score; in the assay with GST-Dm-Relish, 2.99 z-score; with GST-Aq-NF-kB, 4.32 z-score. This sequence also returned a binding signal in the assay with GST-Hu-p50 of 4.43 z-score.
